According to PubChem BioAssay (EPA / NIEHS):
Where “and” joins values, the source holds several entries; their conditions need not be identical. Identical values can stand only once. Inconclusive results are not listed. The source holds several records for some structures; these can differ, active in one and inactive in another. Calls of active or inactive are those of the source. Rule for the calls, unless noted: active = hit-call score of the fitted dose curve at least 0.9, where 1 is the maximum; inactive = score below 0.9.

Columns and labels:
[1] = ATG_PBREM_CIS: Attagene CIS-FACTORIAL HepG2 Assay for human Phenobarbital-responsive Enhancer Module (PBREM) (AID 2282955); details: HepG2 PBREM cis-reporter, Attagene multiplexed transcription; actives raise or lower the signal
Summary of the method: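 Transfected liver-derived HepG2 cells exposed 24 h; PBREM reporter transcript quantified via RT-PCR and capillary electrophoresis, with activity in either direction referenced to DMSO.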

[2] = ATG_PXRE_CIS: Attagene CIS-FACTORIAL HepG2 Assay for human Pregnane X Receptor Element (PXRE) (AID 2282957); details: HepG2 Attagene CIS-FACTORIAL PXRE reporter, mRNA; actives raise or lower the signal
Summary of the method: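 Reporter transcripts under endogenous PXR-responsive cis-regulation quantified from total RNA of transfected HepG2 cells 24 h post-dosing, via RT-PCR with fluorescent primer extension and capillary electrophoresis. Gain or loss of signal fitted against DMSO baseline.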

[3] = ATG_PPRE_CIS: Attagene CIS-FACTORIAL HepG2 Assay for human Peroxisome Proliferator-activated Response Element (PPRE) (AID 2282958); details: HepG2 PPRE cis-element reporter, Attagene transcription factor profiling; actives raise or lower the signal
Summary of the method: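 Measured endpoint: PPRE-controlled reporter mRNA, detected by RT-PCR and capillary electrophoresis fluorescence, from transiently transfected HepG2 cells 24 h after dosing. Curves fitted in both directions using DMSO baseline.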

[4] = ATG_Sox_CIS: Attagene CIS-FACTORIAL HepG2 Assay for human SRY-box transcription factor (SOX) (AID 2282960); details: HepG2 Attagene cis-factorial SOX reporter, mRNA; actives raise or lower the signal
Summary of the method: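 Gain- or loss-of-signal endpoint, fitted bidirectionally with DMSO as negative control. Based on reporter mRNA from transfected HepG2 cells harvested 24 h post-treatment and quantified via RT-PCR and capillary electrophoresis.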

[5] = biological target: Transcription factor Sp1 (Homo sapiens) (UniProt P08047); experiment: ATG_Sp1_CIS: Attagene CIS-FACTORIAL HepG2 Assay for human Specificity Protein 1 (Sp1) (AID 2282961); details: HepG2 Sp1 cis-reporter transcription, actives raise or lower the signal
Sequence of Transcription factor Sp1 (Homo sapiens) (P08047 whole entry, looked up, the tested form may be a part): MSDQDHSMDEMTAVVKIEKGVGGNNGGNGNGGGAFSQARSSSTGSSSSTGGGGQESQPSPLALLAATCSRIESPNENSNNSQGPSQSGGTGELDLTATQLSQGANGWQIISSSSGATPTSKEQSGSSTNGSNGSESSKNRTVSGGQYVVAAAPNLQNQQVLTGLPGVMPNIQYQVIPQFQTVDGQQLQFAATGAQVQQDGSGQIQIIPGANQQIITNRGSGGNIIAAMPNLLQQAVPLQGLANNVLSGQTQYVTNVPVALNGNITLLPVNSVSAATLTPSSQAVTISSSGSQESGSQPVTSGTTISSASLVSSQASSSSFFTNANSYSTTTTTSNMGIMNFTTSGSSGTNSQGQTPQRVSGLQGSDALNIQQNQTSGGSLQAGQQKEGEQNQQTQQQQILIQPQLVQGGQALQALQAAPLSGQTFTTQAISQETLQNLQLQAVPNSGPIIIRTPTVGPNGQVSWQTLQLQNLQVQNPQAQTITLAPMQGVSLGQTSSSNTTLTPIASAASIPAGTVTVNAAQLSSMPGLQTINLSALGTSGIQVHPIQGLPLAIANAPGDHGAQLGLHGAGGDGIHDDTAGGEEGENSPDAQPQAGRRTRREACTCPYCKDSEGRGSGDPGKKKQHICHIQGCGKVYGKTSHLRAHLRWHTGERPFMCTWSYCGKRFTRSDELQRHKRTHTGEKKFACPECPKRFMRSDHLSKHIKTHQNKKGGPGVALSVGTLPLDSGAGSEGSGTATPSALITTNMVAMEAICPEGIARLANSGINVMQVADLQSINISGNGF
Summary of the method: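 Endpoint reflects endogenous Sp1 transcriptional activity, not an exogenous fusion protein: HepG2 cells with transfected cis-regulated reporters, 24 h dosing, RT-PCR/capillary electrophoresis mRNA read-out, DMSO-normalised bidirectional fit.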

[6] = ATG_SREBP_CIS: Attagene CIS-FACTORIAL HepG2 Assay for human Sterol Regulatory Element Binding (SREBP) (AID 2282962); details: HepG2 Attagene cis-factorial SREBP reporter, mRNA; actives raise or lower the signal
Summary of the method: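 Values derive from bidirectional curve fitting with DMSO as baseline. The underlying measurement is reporter mRNA from cis-element-regulated units in transiently transfected HepG2, quantified by RT-PCR and capillary electrophoresis after 24 h exposure.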

[7] = biological target: Signal transducer and activator of transcription 3 (Homo sapiens) (UniProt P40763); experiment: ATG_STAT3_CIS: Attagene CIS-FACTORIAL HepG2 Assay for human Signal Transducer and Activator of Transcription 3 (STAT3) (AID 2282963); details: HepG2, Attagene cis-factorial STAT3 reporter transcription; actives raise or lower the signal
Sequence of Signal transducer and activator of transcription 3 (Homo sapiens) (P40763 whole entry, looked up, the tested form may be a part): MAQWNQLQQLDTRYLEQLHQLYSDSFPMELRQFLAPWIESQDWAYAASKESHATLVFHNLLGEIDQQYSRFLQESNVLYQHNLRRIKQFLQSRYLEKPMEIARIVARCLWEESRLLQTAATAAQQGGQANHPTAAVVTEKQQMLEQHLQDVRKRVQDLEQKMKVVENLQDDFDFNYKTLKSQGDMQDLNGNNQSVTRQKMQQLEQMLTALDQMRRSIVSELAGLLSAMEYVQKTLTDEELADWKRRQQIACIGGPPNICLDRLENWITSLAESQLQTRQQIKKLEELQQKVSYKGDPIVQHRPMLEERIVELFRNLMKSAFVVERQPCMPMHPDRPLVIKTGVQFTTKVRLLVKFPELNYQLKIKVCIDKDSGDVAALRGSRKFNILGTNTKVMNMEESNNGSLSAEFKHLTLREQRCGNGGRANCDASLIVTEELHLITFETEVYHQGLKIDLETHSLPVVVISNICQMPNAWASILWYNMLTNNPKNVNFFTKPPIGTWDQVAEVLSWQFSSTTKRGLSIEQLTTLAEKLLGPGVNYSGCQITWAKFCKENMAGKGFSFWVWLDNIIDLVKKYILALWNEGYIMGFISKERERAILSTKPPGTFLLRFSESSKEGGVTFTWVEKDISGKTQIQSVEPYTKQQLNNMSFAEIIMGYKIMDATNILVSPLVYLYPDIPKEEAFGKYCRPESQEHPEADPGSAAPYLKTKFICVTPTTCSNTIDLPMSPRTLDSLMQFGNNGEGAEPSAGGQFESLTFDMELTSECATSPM
Summary of the method: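 Readout: fluorescent reporter mRNA fragments resolved by capillary electrophoresis. Setup: HepG2 transfected with MRTUs reporting endogenous transcription-factor activity, dosed 24 h. Gain or loss of signal fitted bidirectionally against DMSO control.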

[8] = ATG_TA_CIS: Attagene CIS-FACTORIAL HepG2 Assay for human TA Basal Promoter (AID 2282964); details: HepG2 Attagene CIS-factorial TA basal promoter reporter; actives raise or lower the signal
Summary of the method: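 Transfected HepG2, 24 h compound exposure; RNA → RT-PCR → FAM primer extension → HpaI cut → CE fluorescence. Gain/loss-of-signal fitted against DMSO negative control. Background-control readout.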

[9] = ATG_TCF_b_cat_CIS: Attagene CIS-FACTORIAL HepG2 Assay for human T-Cell-Factor with beta-catenin (TCF/b-cat) (AID 2282965); details: HepG2 TCF/beta-catenin cis-reporter transcription, actives raise or lower the signal
Summary of the method: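 HepG2, transient MRTU transfection, cis-element-driven reporters (endogenous TFs). 24 h compound exposure. Readout: reporter mRNA by RT-PCR + 6-FAM primer extension, HpaI digest, capillary electrophoresis. Gain/loss fit vs DMSO baseline.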

[10] = ATG_TAL_CIS: Attagene CIS-FACTORIAL HepG2 Assay for human TAL Basal Promoter (AID 2282966); details: HepG2 Attagene cis-factorial TAL promoter reporter; actives raise or lower the signal;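 note: background control endpoint measuring basal TAL promoter reporter mRNA not a specific factor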
Summary of the method: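 Background-control endpoint: basal TAL promoter reporter transcripts in transiently transfected HepG2, measured 24 h after dosing. Read-out by RT-PCR with fluorescent primer extension and capillary electrophoresis; gain or loss of signal fitted relative to DMSO.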

[11] = ATG_TGFb_CIS: Attagene CIS-FACTORIAL HepG2 Assay for human Transforming Growth Factor (TGF) (AID 2282967); details: HepG2 Attagene CIS TGFb reporter, mRNA transcription; actives raise or lower the signal
Summary of the method: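 Readout: fluorescently labeled reporter cDNA fragments resolved by capillary electrophoresis after RT-PCR. Transfected HepG2 cells dosed for 24 h; endogenous TF activity at TGFB1-linked cis element; gain or loss fitted relative to DMSO.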

[12] = ATG_VDRE_CIS: Attagene CIS-FACTORIAL HepG2 Assay for human Vitamin D Receptor Element (VDRE) (AID 2282968); details: HepG2 VDRE cis-reporter transcription, actives raise or lower the signal
Summary of the method: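 Transient MRTU transfection of HepG2, 24 h compound exposure. Readout: reporter transcripts via RT-PCR and capillary electrophoresis, fluorescence. Bidirectional fit vs DMSO.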

[13] = biological target: X-box-binding protein 1 (Homo sapiens) (UniProt P17861); experiment: ATG_Xbp1_CIS: Attagene CIS-FACTORIAL HepG2 Assay for human X-box Binding Protein 1 (XBP1) (AID 2282972); details: HepG2 XBP1 cis-element reporter, Attagene multiplex; actives raise or lower the signal
Sequence of X-box-binding protein 1 (Homo sapiens) (P17861 whole entry, looked up): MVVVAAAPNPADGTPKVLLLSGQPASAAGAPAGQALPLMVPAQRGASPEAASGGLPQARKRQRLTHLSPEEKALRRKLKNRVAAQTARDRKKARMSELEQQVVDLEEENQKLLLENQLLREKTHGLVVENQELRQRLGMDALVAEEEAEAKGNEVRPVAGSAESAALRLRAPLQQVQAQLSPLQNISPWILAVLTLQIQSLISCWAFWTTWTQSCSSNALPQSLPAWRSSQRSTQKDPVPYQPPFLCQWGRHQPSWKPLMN
Summary of the method: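 Human hepatoma HepG2, cis-element reporter system, 24 h treatment; mRNA quantified by RT-PCR/CE fluorescence; fit relative to DMSO.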

[14] = ATG_M_19_TRANS: Attagene TRANS-FACTORIAL HepG2 Assay for M19 Transcription Factor (Internal Marker) (AID 2282974; active = hit-call score of the fitted dose curve at least 0.9, where 1 is the maximum); details: HepG2 Attagene TRANS-FACTORIAL M19 internal marker reporter
Summary of the method: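 Using RT-PCR and capillary electrophoresis, reporter mRNA from transiently transfected human HepG2 cells was quantified following 24 h exposure; activity was fitted in the positive direction against DMSO.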

[15] = ATG_GAL4_TRANS: Attagene TRANS-FACTORIAL HepG2 Assay for GAL4 (Internal Marker) (AID 2282976; active = hit-call score of the fitted dose curve at least 0.9, where 1 is the maximum); details: HepG2 Attagene TRANS GAL4 internal marker reporter
Summary of the method: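 In transfected human HepG2 liver cells dosed 24 h, GAL4 reporter mRNA serves as a baseline marker. Detection by RT-PCR with fluorescent capillary electrophoresis, activity fitted upward relative to DMSO.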

[16] = biological target: Nuclear receptor subfamily 1 group I member 3 (Homo sapiens) (UniProt Q14994); experiment: ATG_CAR_TRANS: Attagene TRANS-FACTORIAL HepG2 Assay for human Constitutive Androstane Receptor (CAR) (AID 2282969; active = hit-call score of the fitted dose curve at least 0.9, where 1 is the maximum;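 note: activators raise reporter mRNA above DMSO so AC50 marks induction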); details: HepG2 Attagene TRANS-FACTORIAL CAR reporter
Sequence of Nuclear receptor subfamily 1 group I member 3 (Homo sapiens) (Q14994 whole entry, looked up, the tested form may be a part): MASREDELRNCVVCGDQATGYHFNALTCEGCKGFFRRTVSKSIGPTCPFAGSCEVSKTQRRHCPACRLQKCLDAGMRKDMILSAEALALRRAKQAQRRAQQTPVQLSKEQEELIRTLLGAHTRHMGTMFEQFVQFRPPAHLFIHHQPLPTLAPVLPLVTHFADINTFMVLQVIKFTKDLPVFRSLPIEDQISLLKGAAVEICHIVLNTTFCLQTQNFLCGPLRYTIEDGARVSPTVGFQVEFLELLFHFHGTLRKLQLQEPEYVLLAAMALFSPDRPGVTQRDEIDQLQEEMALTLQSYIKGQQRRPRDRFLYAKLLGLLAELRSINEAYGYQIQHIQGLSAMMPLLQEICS
Summary of the method: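 Transiently transfected HepG2, multiplex TRANS reporters (CAR-Gal4 chimera driving GAL4-UAS reporter). 24 h dosing. Readout: reporter transcript by RT-PCR + capillary electrophoresis, fluorescence intensity; positive direction vs DMSO.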

[17] = biological target: Estrogen receptor (Homo sapiens) (UniProt P03372); experiment: ATG_ERa_TRANS: Attagene TRANS-FACTORIAL HepG2 Assay for human Estrogen Receptor alpha (ERa) (AID 2282970; active = hit-call score of the fitted dose curve at least 0.9, where 1 is the maximum); details: HepG2 Attagene TRANS ERa GAL4 reporter, mRNA
Sequence of Estrogen receptor (Homo sapiens) (P03372 whole entry, looked up, the tested form may be a part): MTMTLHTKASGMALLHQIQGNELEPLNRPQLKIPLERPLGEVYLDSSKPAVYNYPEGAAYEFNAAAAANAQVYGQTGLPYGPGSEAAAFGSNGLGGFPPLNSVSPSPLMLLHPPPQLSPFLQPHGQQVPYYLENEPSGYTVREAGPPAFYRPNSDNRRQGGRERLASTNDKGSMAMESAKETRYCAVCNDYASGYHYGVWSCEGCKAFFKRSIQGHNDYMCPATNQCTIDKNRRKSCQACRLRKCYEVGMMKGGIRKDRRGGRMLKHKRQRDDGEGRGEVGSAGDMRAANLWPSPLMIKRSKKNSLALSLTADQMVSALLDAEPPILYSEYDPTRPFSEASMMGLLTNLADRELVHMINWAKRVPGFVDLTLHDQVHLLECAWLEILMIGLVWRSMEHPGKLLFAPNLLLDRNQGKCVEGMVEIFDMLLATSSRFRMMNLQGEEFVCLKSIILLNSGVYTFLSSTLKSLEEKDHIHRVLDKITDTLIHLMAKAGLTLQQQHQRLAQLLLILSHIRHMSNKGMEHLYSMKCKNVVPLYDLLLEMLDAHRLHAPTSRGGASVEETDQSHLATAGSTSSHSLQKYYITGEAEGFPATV
Summary of the method: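 Reporter transcripts were measured 24 h after dosing by RT-PCR with fluorescent primer extension and capillary electrophoresis. The system is transiently transfected HepG2 expressing exogenous NR-Gal4 chimeras driving GAL4-UAS reporters; DMSO is the baseline.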

Measured: AC50

CSC(=O)c1cccc2nnsc12
active: [2] 49.4 µM
not listed: [16] | [17]
inactive: all other assays above

S=C(S)NCCNC(=S)S.[Mn+2].[S-]C([S-])=NCCN=C([S-])[S-].[Zn+2]
active: [2] 13.2 µM and 13 µM and 12.9 µM | [4] 16.5 µM and 23 µM and 22.3 µM | [9] 20 µM and 27.8 µM and 26.9 µM | [12] 30.3 µM and 11.4 µM
inactive: [2] | [4] | [5] | [6] | [7] | [8] | [9] | [10] | [11] | [12] | [13] | [14]

C=CCOC(Cn1ccnc1)c1ccc(Cl)cc1Cl (stereo not drawn)
active: [2] 4.84 µM | [6] 6.99 µM | [12] 3.43 µM
not listed: [17]
inactive: all other assays above

O=C(O)C1(C(=O)Nc2ccc(Cl)cc2Cl)CC1
active: [2] 69.7 µM | [3] 13.7 µM
not listed: [15]
inactive: all other assays above

C#C[C@]1(O)CC[C@H]2[C@@H]3CCC4=CC(=O)CC[C@@H]4[C@H]3CC[C@@]21CC
active: [2] 5.07 µM [middle of 5 runs] | [12] 27.6 µM
inactive: [3] | [4] | [5] | [6] | [7] | [8] | [9] | [10] | [11] | [12] | [13] | [14] | [15]
